# The supplement of paper PMC8728848
# The entries come from a sample that favours the strongest signals as a whole.
# B1: SBD-G4S3-Fc (protein)
# chain: MASIPSSASVQLDSYNYDGSTFSGKIYVKNIAYSKKVTVVYADGSDNWNNNGNIIAASFSGPISGSNYEYWTFSASVKGIKEFYIKYEVSGKTYYDNNNSANYQVSTGGGGSGGGGSGGGGSEFVPRDCGCKPCICTVPEVSSVFIFPPKPKDVLTITLTPKVTCVVVDISKDDPEVQFSWFVDDVEVHTAQTQPREEQFNSTFRSVSELPIMHQDWLNGKEFKCRVNSAAFPAPIEKTISKTKGRPKAPQVYTIPPPKEQMAKDKVSLTCMITDFFPEDITVEWQWNGQPAENYKNTQPIMDTDGSYFVYSKLNVQKSNWEAGNTFTCSVLHEGLHNHHTEKSLSHSPGAA
# Experiments:
# Assay in all cases: glycan array binding signal (z-score within array); higher = stronger binding
# Details in all cases: glycan notation: IUPAC condensed, linker removed
# [1] = biological target: Fuc(a1-2)Gal(b1-3)GalNAc(b1-3)Gal(a1-4)Gal(b1-4)Glc
# Method in brief: (§1)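 Glycan array data were curated from 3228 arrays in the Consortium for Functional Glycomics database and kept only where the protein sequence was available. Glycan names were converted to IUPAC-condensed notation, and columns mapping to the same glycan were averaged. The binding signal is a within-array Z-score, averaged across arrays of the same protein sequence at different concentrations or buffers and across linkers. Negative Z-scores can be read as non-binding.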
# [2] = biological target: Fuc(a1-2)Gal(b1-3)GlcNAc(b1-3)[Neu5Ac(a2-6)Gal(b1-4)GlcNAc(b1-6)]Gal(b1-4)Glc
# Method in brief: as §1
# [3] = biological target: Fuc(a1-2)Gal(b1-3)GlcNAc6S
# Method in brief: as §1
# [4] = biological target: Fuc(a1-2)Gal(b1-3)[Fuc(a1-4)]GlcNAc(b1-2)Man(a1-3)[Fuc(a1-2)Gal(b1-3)[Fuc(a1-4)]GlcNAc(b1-2)Man(a1-6)]Man(b1-4)GlcNAc(b1-4)[Fuc(a1-6)]GlcNAc(b1-4)[Fuc(a1-6)]GlcNAc
# Method in brief: as §1
# Fuc(a1-2)Gal(b1-4)GlcNAc = biological target: Fuc(a1-2)Gal(b1-4)GlcNAc
# Method in brief: as §1
# [5] = biological target: Fuc(a1-2)Gal(b1-4)GlcNAc(b1-3)Gal(b1-4)GlcNAc(b1-2)Man(a1-3)[Fuc(a1-2)Gal(b1-4)GlcNAc(b1-3)Gal(b1-4)GlcNAc(b1-2)Man(a1-6)]Man(b1-4)GlcNAc(b1-4)GlcNAc
# Method in brief: as §1
# [6] = biological target: Fuc(a1-2)Gal(b1-4)GlcNAc(b1-3)Gal(b1-4)GlcNAc(b1-3)Gal(b1-4)GlcNAc
# Method in brief: as §1
# [7] = biological target: Fuc(a1-2)Gal(b1-4)[Fuc(a1-3)]GlcNAc
# Method in brief: as §1
# [8] = biological target: Fuc(a1-2)Gal(b1-4)[Fuc(a1-3)]GlcNAc(b1-3)GalNAc
# Method in brief: as §1
# [9] = biological target: Fuc(a1-2)[Gal(a1-4)]Gal(b1-4)GlcNAc
# Method in brief: as §1
# [10] = biological target: Fuc(a1-2)[GalNAc(a1-3)]Gal(b1-3)GalNAc(a1-3)[Fuc(a1-2)]Gal(b1-4)GlcNAc
# Method in brief: as §1
# [11] = biological target: Fuc(a1-2)[GalNAc(a1-3)]Gal(b1-3)GalNAc(b1-3)Gal(a1-4)Gal(b1-4)Glc
# Method in brief: as §1
# [12] = biological target: Fuc(a1-2)[GalNAc(a1-3)]Gal(b1-4)GlcNAc(b1-2)Man(a1-3)[Fuc(a1-2)[GalNAc(a1-3)]Gal(b1-4)GlcNAc(b1-2)Man(a1-6)]Man(b1-4)GlcNAc(b1-4)GlcNAc
# Method in brief: as §1
# [13] = biological target: Fuc(a1-2)[GalNAc(a1-3)]Gal(b1-4)GlcNAc(b1-3)[Fuc(a1-2)[GalNAc(a1-3)]Gal(b1-4)GlcNAc(b1-6)]GalNAc
# Method in brief: as §1
# [14] = biological target: Gal(a1-3)Gal(b1-3)GlcNAc(b1-2)Man(a1-3)[Gal(a1-3)Gal(b1-3)GlcNAc(b1-2)Man(a1-6)]Man(b1-4)GlcNAc(b1-4)GlcNAc
# Method in brief: as §1
# [15] = biological target: Gal(a1-3)Gal(b1-4)GlcNAc(b1-2)Man
# Method in brief: as §1
# [16] = biological target: Gal(a1-3)Gal(b1-4)GlcNAc(b1-3)GalNAc
# Method in brief: as §1
# [17] = biological target: Gal(a1-3)[Gal(a1-4)]Gal(b1-4)GlcNAc
# Method in brief: as §1
# [18] = biological target: Gal(b1-3)GalNAc(a1-3)[Fuc(a1-2)]Gal(b1-4)Glc
# Method in brief: as §1
# [19] = biological target: Gal(b1-3)GalNAc(b1-3)Gal(a1-4)Gal(b1-4)Glc
# Method in brief: as §1
# Gal(b1-3)GlcNAc(b1-2)Man = biological target: Gal(b1-3)GlcNAc(b1-2)Man
# Method in brief: as §1
# [20] = biological target: Gal(b1-3)GlcNAc(b1-2)[Gal(b1-3)GlcNAc(b1-6)]Man(a1-6)[Gal(b1-3)GlcNAc(b1-2)Man(a1-3)]Man(b1-4)GlcNAc(b1-4)GlcNAc
# Method in brief: as §1
# [21] = biological target: Gal(b1-3)GlcNAc(b1-6)Gal(b1-4)GlcNAc
# Method in brief: as §1
# [22] = biological target: Gal(b1-3)[Neu5Ac(b2-6)]GalNAc
# Method in brief: as §1
# [23] = biological target: Gal(b1-4)GlcNAc(b1-2)Man(a1-3)Man(b1-4)GlcNAc(b1-4)GlcNAc
# Method in brief: as §1
# [24] = biological target: Gal(b1-4)GlcNAc(b1-2)Man(a1-3)[GlcNAc(b1-2)Man(a1-6)]Man(b1-4)GlcNAc(b1-4)GlcNAc
# Method in brief: as §1
# [25] = biological target: Gal(b1-4)GlcNAc(b1-2)Man(a1-6)[Man(a1-3)]Man(b1-4)GlcNAc(b1-4)GlcNAc
# Method in brief: as §1
# [26] = biological target: Gal(b1-4)GlcNAc(b1-2)[Gal(b1-4)GlcNAc(b1-6)]Man(a1-6)[GlcNAc(b1-4)][Gal(b1-4)GlcNAc(b1-2)Man(a1-3)]Man(b1-4)GlcNAc(b1-4)GlcNAc
# Method in brief: as §1
# [27] = biological target: Gal(b1-4)GlcNAc(b1-3)Gal(b1-4)Glc
# Method in brief: as §1
# [28] = biological target: Gal(b1-4)GlcNAc(b1-3)Gal(b1-4)GlcNAc
# Method in brief: as §1
# [29] = biological target: Gal(b1-4)GlcNAc(b1-3)Gal(b1-4)GlcNAc(b1-2)Man(a1-3)[Gal(b1-4)GlcNAc(b1-3)Gal(b1-4)GlcNAc(b1-2)Man(a1-6)]Man(b1-4)GlcNAc(b1-4)GlcNAc
# Method in brief: as §1
# [30] = biological target: Gal(b1-4)GlcNAc(b1-3)Gal(b1-4)GlcNAc(b1-2)[Gal(b1-4)GlcNAc(b1-3)Gal(b1-4)GlcNAc(b1-6)]Man(a1-6)[Gal(b1-4)GlcNAc(b1-3)Gal(b1-4)GlcNAc(b1-2)Man(a1-3)]Man(b1-4)GlcNAc(b1-4)[Fuc(a1-6)]GlcNAc
# Method in brief: as §1
# [31] = biological target: Gal(b1-4)GlcNAc(b1-3)Gal(b1-4)GlcNAc(b1-3)Gal(b1-4)GlcNAc(b1-3)Gal(b1-4)GlcNAc(b1-3)Gal(b1-4)GlcNAc(b1-2)Man(a1-3)[Gal(b1-4)GlcNAc(b1-3)Gal(b1-4)GlcNAc(b1-3)Gal(b1-4)GlcNAc(b1-3)Gal(b1-4)GlcNAc(b1-3)Gal(b1-4)GlcNAc(b1-2)Man(a1-6)]Man(b1-4)GlcNAc(b1-4)GlcNAc
# Method in brief: as §1
binder,measurement,setting,value
B1,glycan array binding signal (z-score),[1],-0.249
same,glycan array binding signal (z-score),[2],-0.478
same,glycan array binding signal (z-score),[3],-0.371
same,glycan array binding signal (z-score),[4],0.339
same,glycan array binding signal (z-score),Fuc(a1-2)Gal(b1-4)GlcNAc,-0.284
same,glycan array binding signal (z-score),[5],1.23
same,glycan array binding signal (z-score),[6],-0.034
same,glycan array binding signal (z-score),[7],0.134
same,glycan array binding signal (z-score),[8],0.32
same,glycan array binding signal (z-score),[9],-0.203
same,glycan array binding signal (z-score),[10],5.6
same,glycan array binding signal (z-score),[11],0.07
same,glycan array binding signal (z-score),[12],0.007
same,glycan array binding signal (z-score),[13],-0.2
same,glycan array binding signal (z-score),[14],1.16
same,glycan array binding signal (z-score),[15],-0.234
same,glycan array binding signal (z-score),[16],0.357
same,glycan array binding signal (z-score),[17],1.33
same,glycan array binding signal (z-score),[18],-0.267
same,glycan array binding signal (z-score),[19],0.103
same,glycan array binding signal (z-score),Gal(b1-3)GlcNAc(b1-2)Man,-0.388
same,glycan array binding signal (z-score),[20],-0.089
same,glycan array binding signal (z-score),[21],-0.401
same,glycan array binding signal (z-score),[22],-0.146
same,glycan array binding signal (z-score),[23],0.225
same,glycan array binding signal (z-score),[24],-0.37
same,glycan array binding signal (z-score),[25],0.054
same,glycan array binding signal (z-score),[26],0.227
same,glycan array binding signal (z-score),[27],-0.301
same,glycan array binding signal (z-score),[28],-0.054
same,glycan array binding signal (z-score),[29],8.04
same,glycan array binding signal (z-score),[30],0.249
same,glycan array binding signal (z-score),[31],1.16
